Records with an inconclusive call do not appear. Entries that show only a call come without a potency. Activity calls are given as the source filed them. The call rests on the fitted dose curve; in most records, active means well fitted antagonist curve with a large enough effect in the main read-out, with a control signal flat; inconclusive means small, poorly fitted or top-dose-only effect; inactive means no such curve, though single readings can be large or run the other way.

These results are taken from PubChem BioAssay AID2567 (National Center for Advancing Translational Sciences (NCATS), 2010).

Neuropeptide S receptor (Homo sapiens), sequence (Q6W5P4 whole entry, looked up): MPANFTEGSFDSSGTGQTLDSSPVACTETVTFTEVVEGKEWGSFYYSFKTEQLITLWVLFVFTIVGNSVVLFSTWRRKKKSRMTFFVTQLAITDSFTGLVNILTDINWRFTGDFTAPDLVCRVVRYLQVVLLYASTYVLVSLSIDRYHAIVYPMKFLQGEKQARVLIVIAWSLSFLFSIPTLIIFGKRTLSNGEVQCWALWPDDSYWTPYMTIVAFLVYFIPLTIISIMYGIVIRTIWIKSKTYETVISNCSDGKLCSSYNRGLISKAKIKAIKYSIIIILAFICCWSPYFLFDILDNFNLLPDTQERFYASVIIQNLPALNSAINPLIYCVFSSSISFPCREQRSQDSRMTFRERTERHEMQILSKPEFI

The experiment addresses Neuropeptide S receptor (Homo sapiens) (UniProt Q6W5P4). The experiment is described as follows: Confirmation Concentration-Response Assay for Antagonists of the Neuropeptide S Receptor: Calcium Signal Transduction, SAR for Probe. The following applies: CHO-NPSR cells, NPS-induced calcium fluorescence, FDSS; series mostly up to 19.3 µM. The gist of the method: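 Calcium flux was measured by kinetic fluorescence in dye-loaded CHO-NPSR cells, first after compound addition (210 s), then after NPS challenge (60 nM in stimulation reagent, 140 s). Hill-equation fitting gave AC50.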
Consider `CCCCOc1ccc(OCCCN2CCOCC2)cc1`, for which the Potency entry is “inactive”.

As to `CCOC(=O)c1cnc(-n2nc(C)cc2C)nc1Nc1ccc(C)cc1`, the Potency entry is “inactive”.

With `COc1ccc(C2c3c(n(Cc4ccccc4)cnc3=N)Oc3ccc4ccccc4c32)cc1OC` (stereo not given), the Potency entry is “inactive”.

Regarding `COc1ccc(C2c3c(ncn(CCCc4ccccc4)c3=N)Oc3ccc4ccccc4c32)cc1OC` (stereo not given), the Potency entry is “inactive”.

For the compound `Cc1ccc(NC(=S)NNC(C)(C)C)cc1`, the Potency entry is “inactive”.

Take `CC(=O)c1sc(N/N=C\c2ccccc2O)nc1C`: the Potency is 1120 nM (active).

As to `Cc1nn(C)cc1/C=N/NC(=S)Nc1ccccc1`, the Potency result is “inactive”.

Turning to `COc1cccc(C2c3c(ncn(-c4cccc(C#N)c4)c3=N)Oc3ccc4ccccc4c32)c1` (stereo not given), the Potency is 4380 nM (active).

As to `COc1ccc(C2c3ccc(OCc4ccccc4)cc3Oc3ncn(CCN4CCOCC4)c(=N)c32)cc1OC` (stereo not given), the Potency result is “inactive”.

In the case of `COc1ccc(C2c3ccccc3Oc3ncn(CCN4CCOCC4)c(=N)c32)cc1OC` (stereo not given), the Potency was 694 nM (active).

In the case of `COc1cccc2sc(Nc3nc(-c4ccccn4)cs3)nc12`, the Potency is 3160 nM (active).

On to `CCSc1nc2c(c(=O)n1Cc1ccccc1)SC(C)C2` (stereo not given), for which the Potency entry was “inactive”.

For the compound `Oc1ccc(N=Nc2nccs2)c(O)c1`, the Potency entry is “inactive”.

Take `Cc1cc2nc3ccc(=[N+](C)C)cc-3sc2cc1N`: the Potency result is “inactive”.

`COc1cccc(C2c3c(ncn(-c4ccccc4OC)c3=N)Oc3ccc4ccccc4c32)c1` (stereo not given): the Potency is 1100 nM (active).

Consider `COc1ccc(C2C3=C(N=CN(CCN4CCOCC4)C3N)Oc3ccccc32)cc1OC` (stereo not given), for which the Potency entry is “inactive”.

Regarding `OC(c1ccccc1)(c1ccccc1)c1cnc2ccccn12`, the Potency entry is “inactive”.

Consider `COc1ccc(C2c3c(nc(C)[nH]c3=O)Oc3ccc4ccccc4c32)cc1OC` (stereo not given), for which the Potency entry is “inactive”.

Turning to `COc1ccc(C2c3c(N)nc(Cc4ccccc4)nc3Oc3ccc4ccccc4c32)cc1OC` (stereo not given), the Potency result was “inactive”.

Regarding `CC(C)Cc1nc(N2CCN(C(=O)c3ccccc3)CC2)c(C#N)c2c1CCC2`, the Potency result was “inactive”.

With `Cc1c(P(=S)(c2ccccc2)c2ccccc2)c2ccccc2n1CCCc1ccccc1`, the Potency result was “inactive”.

Turning to `COc1cc(/C=C2\SC(c3ccc(C)cc3)=NC2=O)cc(OC)c1O`, the Potency entry is “inactive”.

Take `N=C1c2ccccc2CN1c1ccc(N2CCOCC2)c(S(=O)(=O)Nc2ccc(Cl)cc2)c1`: the Potency was 1410 nM (active).

As to `Cc1oc2c(c1C(=O)NCc1cccnc1)C(=O)c1ccccc1C2=O`, the Potency entry was “inactive”.

For the compound `COc1cccc(C2c3c(ncn(-c4ccc(Br)cc4)c3=N)Oc3ccc4ccccc4c32)c1` (stereo not given), the Potency is 2760 nM (active).

On to `CC(=O)c1sc(-c2ccccc2)cc1NS(=O)(=O)c1ccccc1`, for which the Potency entry was “inactive”.

Take `COc1cccc(C2c3c(ncn(-c4ccccn4)c3=N)Oc3ccc4ccccc4c32)c1` (stereo not given): the Potency was 5520 nM (active).

`C/C(=N\NC(=S)NC1CCCCC1)c1c(F)cccc1F`: the Potency result is “inactive”.

As for `COc1cccc(C2c3c(ncn(-c4cccc(Cl)c4)c3=N)Oc3ccc4ccccc4c32)c1` (stereo not given), the Potency was 8740 nM (active).

As for `C[n+]1cc(C(O)(c2ccccc2)c2ccccc2)n2ccccc21`, the Potency result is “inactive”.
